# Measured values as given in ChEMBL document CHEMBL1961873, “Compounds: GSK PKIS; Assays: Nanosyn kinase panel” (2012).
# Tests used:
# [1] = target: Sphingosine kinase 1 (Homo sapiens) (UniProt Q9NYA1); conditions: at 1 µM;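 also: mean SPHK1 inhibition value reported from the GSK PKIS kinase panel screen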
# [2] = target: T1, Sphingosine kinase 2 (Homo sapiens) (UniProt Q9NRA0); conditions: at 0.1 µM
# T1 sequence (whole entry): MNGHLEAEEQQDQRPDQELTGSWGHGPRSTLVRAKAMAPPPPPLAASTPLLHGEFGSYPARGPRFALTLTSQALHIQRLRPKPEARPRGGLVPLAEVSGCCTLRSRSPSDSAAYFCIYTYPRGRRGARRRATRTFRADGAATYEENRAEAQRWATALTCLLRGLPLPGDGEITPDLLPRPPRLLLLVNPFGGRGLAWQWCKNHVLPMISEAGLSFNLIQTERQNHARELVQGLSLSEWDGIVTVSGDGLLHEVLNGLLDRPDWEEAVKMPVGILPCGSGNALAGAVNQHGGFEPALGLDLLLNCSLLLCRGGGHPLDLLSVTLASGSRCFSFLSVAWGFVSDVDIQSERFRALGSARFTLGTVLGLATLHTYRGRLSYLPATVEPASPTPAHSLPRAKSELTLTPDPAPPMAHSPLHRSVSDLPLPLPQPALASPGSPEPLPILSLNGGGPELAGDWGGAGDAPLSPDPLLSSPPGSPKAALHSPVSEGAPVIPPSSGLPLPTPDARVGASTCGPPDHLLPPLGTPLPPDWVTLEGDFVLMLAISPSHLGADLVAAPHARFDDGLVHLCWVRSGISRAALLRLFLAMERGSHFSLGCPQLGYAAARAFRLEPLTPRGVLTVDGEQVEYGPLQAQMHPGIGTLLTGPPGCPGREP
# [3] = target: T1, Sphingosine kinase 2 (Homo sapiens); conditions: at 1 µM
# [4] = target: Casein kinase II subunit alpha (Homo sapiens) (UniProt P68400); conditions: at 0.1 µM
# Chain of Casein kinase II subunit alpha (Homo sapiens) (P68400 whole entry, looked up): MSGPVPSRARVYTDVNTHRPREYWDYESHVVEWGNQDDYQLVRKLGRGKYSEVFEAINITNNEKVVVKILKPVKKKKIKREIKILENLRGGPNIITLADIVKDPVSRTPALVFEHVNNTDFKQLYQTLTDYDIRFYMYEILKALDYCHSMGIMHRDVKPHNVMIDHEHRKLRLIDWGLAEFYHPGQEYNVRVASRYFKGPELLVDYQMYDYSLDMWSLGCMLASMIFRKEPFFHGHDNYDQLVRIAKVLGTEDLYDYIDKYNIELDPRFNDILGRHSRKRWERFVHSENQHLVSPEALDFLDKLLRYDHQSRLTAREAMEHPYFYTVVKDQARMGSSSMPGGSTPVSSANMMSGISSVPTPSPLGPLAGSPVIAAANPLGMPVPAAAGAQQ
# [5] = target: Casein kinase II subunit alpha (Homo sapiens) (UniProt P68400); conditions: at 1 µM
# [6] = target: T2, Inhibitor of nuclear factor kappa-B kinase subunit alpha (Homo sapiens) (UniProt O15111); conditions: at 0.1 µM
# T2 sequence (whole entry): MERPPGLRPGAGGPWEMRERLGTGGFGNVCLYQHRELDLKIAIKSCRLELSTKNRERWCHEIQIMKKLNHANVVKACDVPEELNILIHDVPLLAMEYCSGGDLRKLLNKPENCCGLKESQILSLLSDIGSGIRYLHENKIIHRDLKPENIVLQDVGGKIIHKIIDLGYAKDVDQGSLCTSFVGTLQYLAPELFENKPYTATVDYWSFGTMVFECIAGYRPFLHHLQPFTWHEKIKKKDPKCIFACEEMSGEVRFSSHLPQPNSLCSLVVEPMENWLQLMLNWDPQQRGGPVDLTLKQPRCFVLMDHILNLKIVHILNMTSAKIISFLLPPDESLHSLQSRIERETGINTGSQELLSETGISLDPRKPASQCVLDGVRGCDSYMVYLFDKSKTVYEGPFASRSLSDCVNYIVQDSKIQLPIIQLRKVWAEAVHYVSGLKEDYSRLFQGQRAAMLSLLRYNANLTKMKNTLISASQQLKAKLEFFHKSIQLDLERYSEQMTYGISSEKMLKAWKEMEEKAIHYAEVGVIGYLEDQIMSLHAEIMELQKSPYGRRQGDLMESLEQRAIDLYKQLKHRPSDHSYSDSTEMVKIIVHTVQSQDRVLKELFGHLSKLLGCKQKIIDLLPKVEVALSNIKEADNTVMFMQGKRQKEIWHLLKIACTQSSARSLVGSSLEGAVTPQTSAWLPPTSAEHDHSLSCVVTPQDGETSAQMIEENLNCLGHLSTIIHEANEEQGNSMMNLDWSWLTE
# [7] = target: T2, Inhibitor of nuclear factor kappa-B kinase subunit alpha (Homo sapiens); conditions: at 1 µM
# [8] = target: T3, Inhibitor of nuclear factor kappa-B kinase subunit beta (Homo sapiens) (UniProt O14920); conditions: at 0.1 µM
# T3 sequence (whole entry): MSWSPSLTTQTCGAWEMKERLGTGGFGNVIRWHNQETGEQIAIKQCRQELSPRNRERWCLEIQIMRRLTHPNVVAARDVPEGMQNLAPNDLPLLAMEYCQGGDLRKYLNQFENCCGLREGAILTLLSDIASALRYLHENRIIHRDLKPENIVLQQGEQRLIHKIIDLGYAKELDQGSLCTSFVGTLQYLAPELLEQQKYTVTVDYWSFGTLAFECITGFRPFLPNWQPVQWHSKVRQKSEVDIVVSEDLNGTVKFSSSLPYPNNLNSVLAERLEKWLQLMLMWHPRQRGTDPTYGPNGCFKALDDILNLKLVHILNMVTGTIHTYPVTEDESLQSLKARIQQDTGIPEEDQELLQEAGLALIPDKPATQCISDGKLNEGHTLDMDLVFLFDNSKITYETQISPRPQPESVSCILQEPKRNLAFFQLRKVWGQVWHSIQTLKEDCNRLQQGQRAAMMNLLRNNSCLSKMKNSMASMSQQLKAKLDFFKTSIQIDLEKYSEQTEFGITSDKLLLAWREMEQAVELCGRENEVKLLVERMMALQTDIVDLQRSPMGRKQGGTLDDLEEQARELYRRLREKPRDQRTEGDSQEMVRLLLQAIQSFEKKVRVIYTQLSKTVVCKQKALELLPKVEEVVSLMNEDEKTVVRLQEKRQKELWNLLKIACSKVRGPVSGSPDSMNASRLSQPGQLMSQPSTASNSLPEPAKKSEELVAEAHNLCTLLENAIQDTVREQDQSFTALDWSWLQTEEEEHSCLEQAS
# [9] = target: T3, Inhibitor of nuclear factor kappa-B kinase subunit beta (Homo sapiens); conditions: at 1 µM
# [10] = target: T4, Inhibitor of nuclear factor kappa-B kinase subunit epsilon (Homo sapiens) (UniProt Q14164); conditions: at 0.1 µM
# T4 sequence (whole entry): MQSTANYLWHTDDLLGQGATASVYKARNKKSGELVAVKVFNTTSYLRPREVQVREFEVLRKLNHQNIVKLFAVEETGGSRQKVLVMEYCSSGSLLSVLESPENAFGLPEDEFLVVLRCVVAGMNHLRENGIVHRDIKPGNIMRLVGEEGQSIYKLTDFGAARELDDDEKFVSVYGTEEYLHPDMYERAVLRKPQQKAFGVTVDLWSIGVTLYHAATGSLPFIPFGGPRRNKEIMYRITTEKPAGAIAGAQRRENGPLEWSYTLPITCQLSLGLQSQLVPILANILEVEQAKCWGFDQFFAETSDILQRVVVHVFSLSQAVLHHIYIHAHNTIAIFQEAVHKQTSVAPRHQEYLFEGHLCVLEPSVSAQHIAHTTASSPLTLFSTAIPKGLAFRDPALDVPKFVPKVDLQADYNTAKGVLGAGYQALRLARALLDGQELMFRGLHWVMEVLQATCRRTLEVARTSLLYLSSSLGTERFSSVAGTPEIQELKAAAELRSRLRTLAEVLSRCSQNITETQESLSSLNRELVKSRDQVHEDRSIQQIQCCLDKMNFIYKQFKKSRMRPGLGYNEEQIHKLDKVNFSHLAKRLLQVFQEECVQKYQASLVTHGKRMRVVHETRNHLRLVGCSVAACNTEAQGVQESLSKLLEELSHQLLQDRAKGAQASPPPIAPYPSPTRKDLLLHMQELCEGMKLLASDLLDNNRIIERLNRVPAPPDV
# [11] = target: T4, Inhibitor of nuclear factor kappa-B kinase subunit epsilon (Homo sapiens); conditions: at 1 µM
# [12] = target: T5, Serine/threonine-protein kinase Nek1 (Homo sapiens) (UniProt Q96PY6); conditions: at 0.1 µM
# T5 sequence (whole entry): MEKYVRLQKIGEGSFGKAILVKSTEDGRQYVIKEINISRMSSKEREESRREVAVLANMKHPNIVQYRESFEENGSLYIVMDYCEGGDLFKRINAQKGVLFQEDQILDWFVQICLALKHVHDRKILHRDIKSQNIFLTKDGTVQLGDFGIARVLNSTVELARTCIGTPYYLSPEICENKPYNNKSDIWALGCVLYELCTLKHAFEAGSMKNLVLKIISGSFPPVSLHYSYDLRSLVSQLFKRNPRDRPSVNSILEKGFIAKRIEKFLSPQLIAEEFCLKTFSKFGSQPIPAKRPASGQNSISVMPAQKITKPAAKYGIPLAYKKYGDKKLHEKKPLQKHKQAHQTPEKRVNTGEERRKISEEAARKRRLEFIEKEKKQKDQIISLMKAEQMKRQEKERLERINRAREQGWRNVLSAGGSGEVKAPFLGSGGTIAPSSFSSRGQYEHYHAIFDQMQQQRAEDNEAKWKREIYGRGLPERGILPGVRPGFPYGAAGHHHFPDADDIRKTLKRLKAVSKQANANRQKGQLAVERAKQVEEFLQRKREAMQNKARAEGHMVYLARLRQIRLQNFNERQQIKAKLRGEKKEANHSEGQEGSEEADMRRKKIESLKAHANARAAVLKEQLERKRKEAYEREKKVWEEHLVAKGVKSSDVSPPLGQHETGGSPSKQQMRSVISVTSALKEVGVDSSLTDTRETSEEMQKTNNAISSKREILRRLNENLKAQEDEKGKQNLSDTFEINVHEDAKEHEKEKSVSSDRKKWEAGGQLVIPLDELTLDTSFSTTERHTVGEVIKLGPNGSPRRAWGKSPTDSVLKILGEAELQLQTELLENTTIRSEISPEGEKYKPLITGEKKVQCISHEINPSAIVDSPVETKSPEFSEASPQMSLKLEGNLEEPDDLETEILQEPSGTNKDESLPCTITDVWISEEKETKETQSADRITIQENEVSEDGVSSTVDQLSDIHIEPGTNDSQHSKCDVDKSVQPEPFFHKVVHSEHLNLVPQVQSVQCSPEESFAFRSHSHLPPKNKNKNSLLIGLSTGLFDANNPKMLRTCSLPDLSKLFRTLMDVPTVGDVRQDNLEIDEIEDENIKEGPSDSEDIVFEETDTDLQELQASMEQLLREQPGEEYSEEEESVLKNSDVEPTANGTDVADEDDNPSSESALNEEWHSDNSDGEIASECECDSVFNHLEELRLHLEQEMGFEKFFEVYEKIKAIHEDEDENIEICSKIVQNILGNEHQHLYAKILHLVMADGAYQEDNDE
# [13] = target: T5, Serine/threonine-protein kinase Nek1 (Homo sapiens); conditions: at 1 µM
# [14] = target: T6, Serine/threonine-protein kinase Nek2 (Homo sapiens) (UniProt P51955); conditions: at 0.1 µM
# T6 sequence (whole entry): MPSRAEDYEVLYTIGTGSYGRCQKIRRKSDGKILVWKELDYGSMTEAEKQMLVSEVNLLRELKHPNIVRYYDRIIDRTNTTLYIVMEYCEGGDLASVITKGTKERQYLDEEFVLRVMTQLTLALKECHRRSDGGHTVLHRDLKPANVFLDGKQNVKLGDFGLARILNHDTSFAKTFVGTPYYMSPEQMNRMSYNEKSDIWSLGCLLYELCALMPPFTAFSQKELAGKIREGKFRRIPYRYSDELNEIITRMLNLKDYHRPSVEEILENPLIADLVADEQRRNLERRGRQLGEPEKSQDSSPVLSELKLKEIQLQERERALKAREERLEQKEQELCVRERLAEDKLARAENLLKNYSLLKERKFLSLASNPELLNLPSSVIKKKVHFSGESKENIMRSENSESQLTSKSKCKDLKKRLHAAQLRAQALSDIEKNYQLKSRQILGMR
# [15] = target: T6, Serine/threonine-protein kinase Nek2 (Homo sapiens); conditions: at 1 µM
# [16] = target: Serine/threonine-protein kinase Nek6 (Homo sapiens) (UniProt Q9HC98); conditions: at 0.1 µM
# Chain of Serine/threonine-protein kinase Nek6 (Homo sapiens) (Q9HC98 whole entry): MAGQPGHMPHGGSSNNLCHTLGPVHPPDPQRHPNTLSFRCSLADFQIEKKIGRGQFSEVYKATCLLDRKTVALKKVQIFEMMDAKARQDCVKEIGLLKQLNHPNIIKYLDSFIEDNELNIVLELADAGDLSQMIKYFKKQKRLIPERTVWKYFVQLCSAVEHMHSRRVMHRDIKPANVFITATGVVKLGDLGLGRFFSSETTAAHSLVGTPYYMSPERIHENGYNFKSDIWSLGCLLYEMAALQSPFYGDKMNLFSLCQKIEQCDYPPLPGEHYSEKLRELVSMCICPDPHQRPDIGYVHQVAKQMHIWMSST
# [17] = target: Serine/threonine-protein kinase Nek6 (Homo sapiens) (UniProt Q9HC98); conditions: at 1 µM
# [18] = target: Serine/threonine-protein kinase Nek7 (Homo sapiens) (UniProt Q8TDX7); conditions: at 0.1 µM
# Chain of Serine/threonine-protein kinase Nek7 (Homo sapiens) (Q8TDX7 whole entry, looked up): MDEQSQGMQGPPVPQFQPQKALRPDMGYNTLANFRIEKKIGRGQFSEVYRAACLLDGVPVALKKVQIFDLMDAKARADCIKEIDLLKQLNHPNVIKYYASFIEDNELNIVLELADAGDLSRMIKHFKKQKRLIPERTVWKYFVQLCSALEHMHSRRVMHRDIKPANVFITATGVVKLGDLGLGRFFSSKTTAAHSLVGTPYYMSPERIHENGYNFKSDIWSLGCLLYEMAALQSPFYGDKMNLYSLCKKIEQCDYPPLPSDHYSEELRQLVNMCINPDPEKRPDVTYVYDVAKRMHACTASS
# [19] = target: Serine/threonine-protein kinase Nek7 (Homo sapiens) (UniProt Q8TDX7); conditions: at 1 µM
# [20] = target: T7, Serine/threonine-protein kinase Nek9 (Homo sapiens) (UniProt Q8TD19); conditions: at 0.1 µM;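 also: reported value is the mean percent inhibition of NEK9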
# T7 sequence (whole entry): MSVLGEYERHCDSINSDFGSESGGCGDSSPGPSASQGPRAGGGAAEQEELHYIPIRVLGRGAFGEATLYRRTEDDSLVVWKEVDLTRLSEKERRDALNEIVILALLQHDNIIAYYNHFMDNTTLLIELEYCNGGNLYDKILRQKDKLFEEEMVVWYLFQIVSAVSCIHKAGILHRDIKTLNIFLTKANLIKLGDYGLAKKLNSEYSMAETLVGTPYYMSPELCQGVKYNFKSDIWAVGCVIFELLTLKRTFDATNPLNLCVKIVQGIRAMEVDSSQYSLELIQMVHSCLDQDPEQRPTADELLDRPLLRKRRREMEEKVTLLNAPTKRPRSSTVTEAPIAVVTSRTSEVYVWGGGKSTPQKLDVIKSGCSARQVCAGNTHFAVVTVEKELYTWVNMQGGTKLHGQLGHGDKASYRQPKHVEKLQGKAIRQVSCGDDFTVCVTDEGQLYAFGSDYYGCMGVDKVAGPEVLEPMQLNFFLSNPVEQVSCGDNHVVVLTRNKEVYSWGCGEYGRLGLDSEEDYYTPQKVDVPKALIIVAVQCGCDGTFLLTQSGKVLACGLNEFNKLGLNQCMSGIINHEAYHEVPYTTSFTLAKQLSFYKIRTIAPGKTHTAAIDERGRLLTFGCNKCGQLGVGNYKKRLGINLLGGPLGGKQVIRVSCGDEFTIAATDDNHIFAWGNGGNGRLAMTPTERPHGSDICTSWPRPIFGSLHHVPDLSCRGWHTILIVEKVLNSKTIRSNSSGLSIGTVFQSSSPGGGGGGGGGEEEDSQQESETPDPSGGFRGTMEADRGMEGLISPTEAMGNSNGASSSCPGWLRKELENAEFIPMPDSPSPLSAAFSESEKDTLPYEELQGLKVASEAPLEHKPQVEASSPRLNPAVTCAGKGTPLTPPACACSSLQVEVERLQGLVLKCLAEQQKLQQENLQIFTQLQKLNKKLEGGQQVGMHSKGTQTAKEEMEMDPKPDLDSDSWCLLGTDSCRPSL
# Chain of Sphingosine kinase 1 (Homo sapiens) (Q9NYA1 whole entry): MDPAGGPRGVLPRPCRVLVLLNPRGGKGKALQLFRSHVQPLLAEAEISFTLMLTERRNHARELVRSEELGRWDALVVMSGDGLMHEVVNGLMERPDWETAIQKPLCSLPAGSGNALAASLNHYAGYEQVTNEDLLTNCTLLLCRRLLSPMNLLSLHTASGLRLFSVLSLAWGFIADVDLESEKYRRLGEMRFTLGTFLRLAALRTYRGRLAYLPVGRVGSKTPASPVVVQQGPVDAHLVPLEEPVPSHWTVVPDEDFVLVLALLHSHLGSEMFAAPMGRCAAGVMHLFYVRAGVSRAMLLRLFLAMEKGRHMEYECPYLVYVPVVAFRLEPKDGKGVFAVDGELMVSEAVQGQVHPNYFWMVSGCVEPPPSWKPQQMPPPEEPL
structure (smiles),measurement,setting,value
CCCNc1cccc(-n2ncc3c(N/N=C/c4ccncc4)ncnc32)c1,inhibition,[1],-3.91%
same,inhibition,[2],-0.44%
same,inhibition,[3],1.31%
same,inhibition,[4],1.7%
same,inhibition,[5],14.1%
same,inhibition,[6],5.25%
same,inhibition,[7],0.68%
same,inhibition,[8],0.62%
same,inhibition,[9],3.19%
same,inhibition,[10],5.27%
same,inhibition,[11],13.4%
same,inhibition,[12],0.28%
same,inhibition,[13],7.87%
same,inhibition,[14],-1.07%
same,inhibition,[15],0.85%
same,inhibition,[16],4.08%
same,inhibition,[17],2.63%
same,inhibition,[18],-1.02%
same,inhibition,[19],-0.91%
same,inhibition,[20],1.01%
